Source: PubChem BioAssay AID1508600 (Functional Genomics Laboratory (NCATS/FGL), 2020)
Out of some 53,000 sequences screened, about 3,700 (7%) were called active.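 Rule for the calls: active = gene knockdowns whose robust z-score for IL-1 alpha signal is at least 2 or at most -2, so actives lie on both sides; inactive = the rest.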 Shown is part of a subset that was picked to be rich in actives.

assay: Components of the Cytosolic LPS Sensing Pathway: Gene Identification via Genome-wide siRNA Screen; conditions: RAW264.7 macrophages, IL-1a HTRF, actives lie on both sides, screened at 100 nM (by protocol), cells primed 5 h with Pam3CSK4 first;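 note: robust z of the log signal after scaling to non-targeting control siRNA wells of the plate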
Method in brief: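 Mouse macrophage line RAW264.7 is transfected with siRNA (100 nM final), grown 48h, primed with TLR ligand Pam3CSK4 5 h and given intracellular LipidA 24 h. IL-1a in supernatant is read by HTRF and viability by luminescence.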

Sequence	z-score
GGGAUGAAGUGUUCCAUCCTT against Ccdc187	2.88 (active)
CCACUAUGUUCUGUGGCAATT against Olfr736	-2.33 (active)
GGAAUUGUAGAAAGUGUUGTT against Adh4	1.66 (inactive)
GGGACAAUGAAUGUGAUCUTT against Adam39	-2.81 (active)
GCAUUCAAUCUGCAGAGGGTT against Olfr888	-2.48 (active)
GGAAGAACUCAAGAGGGAATT against Plpp2	-0.775 (inactive)
GGUCCUGUUGAGAAUUUAATT against Zdhhc15	0.464 (inactive)
CCACGGGAGACAAGAUUCUTT against Hmbs	3.18 (active)
GGAAGAUGGGCUAUUUCAUTT against Gabra6	0.545 (inactive)
GGUUAGGUUGAUGAAUAAGTT against Eif4ebp2	2.46 (active)
GGUACAUCUUAGAGGCCAATT against Epo	2.66 (active)
GGCCUUUAAUUUCUUACACTT against Akt1s1	-0.6 (inactive)
CGGGUGAGUGGAAAAACCATT against Atg9b	-0.282 (inactive)
GGAGUCUCCAAUGAAAUGUTT against Kcnma1	-0.464 (inactive)
GCUGAAGACACUCUGUGAATT against Ehbp1l1	-1.7 (inactive)
CGUGCCACUUUUACCGUCCTT against Zdhhc8	-2.43 (active)
GCAGCAGACACUCUGUACATT against Pcbp4	-0.0747 (inactive)
GGUUUGAGGUAACACUAGATT against Vps39	-0.125 (inactive)
GCUCGAGGCUUAGAAGACUTT against Hspb3	2.23 (active)
GGAUUUGGCAACAGACUUUTT against Ryr2	-0.391 (inactive)
CAGCUUGUGCUCGAGUAAATT against Gm3579	-1.14 (inactive)
GGUGGUGUCAACCUUAAAATT against Nrsn1	0.253 (inactive)

Sequence	z-score
GCCAUGUGAGACUCUUAUATT against Slc2a9	0.62 (inactive)
GGUCUCAGACACCUGACUCTT against Opa3	1.53 (inactive)
GGCAGAUGUAUGAAAUCUUTT against Fancc	-0.196 (inactive)
GGAGGGAAGAAACAAUCUATT against Rnf40	0.497 (inactive)
GGCUUUUCACAAAACUGUUTT against Zfp120	1.07 (inactive)
GGUGAAAGACCACAAAUUCTT against Prkca	-0.824 (inactive)
GCCAUACACAGUGGCAUAATT against Zfp811	0.395 (inactive)
GGCUGGAUUAUUUUUUCUUTT against Usp4	0.921 (inactive)
CCACUUAAAAUUCAUUCCUTT against Arl6ip1	-0.21 (inactive)
GGAGAUGUUGGACUUCAUGTT against Nxnl2	-2.42 (active)
GGGCGACAUCUUUAGCAAATT against Sh3bp4	-0.0472 (inactive)
CCAAUCUGAAGUGCUACUATT against Trim42	0.368 (inactive)
GGAGAGCUUGUUCAAGUGCTT against Zxdc	-0.86 (inactive)
GGACAUCCAUUCAUGCUUUTT against Serpinb1b	-0.529 (inactive)
CCUUAGGCAUGGUCUGGACTT against Gal3st2	0.897 (inactive)
GGGACCCUACAAAAUCAUUTT against Ganab	0.467 (inactive)
GGGCUAAUGAGAUAGGUUUTT against Slc19a2	2.18 (active)
GGUCCUGACUGGAUACCUGTT against Ece1	4.19 (active)
GCCGUUACUGAGCUGAAAUTT against Allc	-0.866 (inactive)
GCGAUAUGACAGACUCUUCTT against Csrnp1	1.79 (inactive)
GCUGUGAAAACGCAGUUACTT against Ccser2	1.77 (inactive)
GCAUCCUGGCUUAUCCAUUTT against Hmgb1	-0.393 (inactive)

Sequence	z-score
GGAUAUAACCAUCCUCUGUTT against Zscan29	0.578 (inactive)
CGAGCAUAAAAGUUAUGUGTT against Chaf1b	1.07 (inactive)
GGAAGACUUGAGAAAUCACTT against Coro1c	1.24 (inactive)
GGUCUUCAGCCCAAGAAAUTT against Dsg2	0.127 (inactive)
CCUAGAGAGACAUAUUGUUTT against Vstm4	-0.206 (inactive)
GGACAAUCCAUAAGUUAAATT against Scai	0.22 (inactive)
CGCUCUCUCUACAAAGGAUTT against A230052G05Rik	0.984 (inactive)
CCCAGGACGACGACUUUUUTT against Pnmal1	-0.0664 (inactive)
GGCCACAGAUCUUCUGGUGTT against Calml4	1.08 (inactive)
ACAUACCAGUCUCUGUACCTT against Pigu	-1.56 (inactive)
GGACGCAGACAGGACAAAATT against Parp2	2.16 (active)
GGAUUUAUCCCAAAAUCUATT against Tmem26	0.42 (inactive)
GCCCUUCAAAAGGAGCAGUTT against Cap1	1.86 (inactive)
GGGAUUUUGUGAUGUCCGCTT against Mmp23	0.422 (inactive)
GGAAAUUUUGAACCUGACATT against Setd3	0.125 (inactive)
GUGGACUUUUAGCAAUCAGTT against Olfr98	-1.55 (inactive)
GGGUGAGAUAGGAAAGUGGTT against Rab43	-0.111 (inactive)
GGACCGUAUCCCAAAAGAUTT against Klf1	-0.968 (inactive)
GCUGGUCUUUCAAGUCAAGTT against Stat5b	2.62 (active)
GGUUACCUAGAAGUGGACUTT against Igsf6	0.201 (inactive)
GAAAAAAAUCCGUUCCCUCTT against Mrpl33	0.257 (inactive)
GGUUGUUGGAAAAGAUGAATT against Ids	-1.55 (inactive)

Sequence	z-score
GGGCAUUAGGGUGGUAGCATT against Gapdhs	-0.826 (inactive)
CCAAGAGUUGUCAAUAUAATT against Crisp3	0.768 (inactive)
GCCACUACCGAUUUUCCCUTT against Lctl	-2.29 (active)
GGAAUUUCUUCAGGACACUTT against Procr	0.278 (inactive)
GGGCCUUCACAAUGUCCUUTT against Brca1	2.68 (active)
CCGAUAAAAGAUGACCUCATT against D17H6S56E-5	-0.241 (inactive)
CCAUUUGAUGACAGUAAUATT against Olfr178	1.03 (inactive)
GGUUCUCAUACAUAAACAATT against Mri1	-2.87 (active)
GGAUCGCUUAGUCUCAUGATT against Inip	-0.493 (inactive)
GGAGAAGAAAGCAAAAACCTT against Ing1	-2.11 (active)
GGUCGUCGUGAGAUCUUAUTT against Prlhr	-0.342 (inactive)
CGGAAAGUCCGGUUUCGAATT against Grxcr1	0.156 (inactive)
GGCAUCUGUUACCCAGAAUTT against Zfp384	-1.92 (inactive)
GGGAAACAAAAAAGAUUUCTT against Ptpn13	0.619 (inactive)
GCACAGGUCUAAUUCGUCUTT against Grik1	-2.78 (active)
GGAUACAAUCCUUUUGGAUTT against Dnajb1	0.205 (inactive)
GCAAAGAGGCCUAAUUGAATT against B2m	1.16 (inactive)
GGGAGCAUUUCCUUAUACUTT against Tpmt	0.67 (inactive)
CGACAACGACAUCAUGGAATT against Sfrp2	1.52 (inactive)
GGAGCUGUCUAAUCAUAAUTT against Clasp2	-0.109 (inactive)
GCUCCUAUCCACAAUGCUGTT against Radil	-0.0853 (inactive)
CCCUUGAACAUUCUACUCUTT against 1700012A03Rik	-0.955 (inactive)

Sequence	z-score
GCACAUUGUCUAGUAGUAATT against Zfp280d	-0.622 (inactive)
GGAUCCUUAAUCGAUACACTT against Gng3	2.38 (active)
GAUCCUGCAUCUUUAGUGUTT against Ascl1	-0.0831 (inactive)
GGUCCUAAUUCGAAGCAGATT against Emc3	-0.589 (inactive)
GGAAUCCUGGAUUGAGGAATT against Rhod	0.394 (inactive)
GGUAUUGAUGCCAAAUUAATT against Plekha5	1.38 (inactive)
AAGGACGAUCCUGAUUUCATT against Gm5431	0.828 (inactive)
GGUUACGAAAAGCUGCCUUTT against Ints14	-0.125 (inactive)
GGUAUGGAUGAAGAACUAGTT against Pdhb	1.62 (inactive)
GGAAUGAUGAAGAGUGUCCTT against Btla	-0.0564 (inactive)
CCAUACAUCCGAGAGUUUGTT against Snrnp70	2.37 (active)
CGAGAGCAUUAAUUACUUCTT against Sulf1	0.621 (inactive)
GGAAUGUCGAAGAAAAUGCTT against Adam15	-0.197 (inactive)
CGACGACUAGACCUCAUCUTT against Dtx4	-0.624 (inactive)
GGACAAUGAUUUUCUGAUUTT against Sv2b	0.962 (inactive)
GGCUUGACUGAAUAAUAAUTT against Gpr157	-0.424 (inactive)
GGGAGUGAAUGUUUCACAUTT against Tmem116	-1.56 (inactive)
CGUACAACACGGAAACCUATT against Paqr5	-0.448 (inactive)
CCAUUAAUUACGUGUUUGUTT against Dixdc1	-0.104 (inactive)
GGAAGAAGUCAGAUGUGGATT against Radil	-0.315 (inactive)
